C diff growth – C. difficile growth inhibitors, primary screen, HTS. 86,000 tested, 0.25% active. growth activity, negative = inhibition, % at 16 µg/mL (by protocol). AID 1259249, 2017. Clostridium difficile clinical isolate growth, OD600, 24 h; active compounds read low;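 active means mean growth activity at or below -80% and every replicate also at or below -80%; inconclusive means mean at or below -80% but some replicate above -80%; inactive means mean growth activity above -80%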
T cruzi growth-1 – T. cruzi intracellular proliferation inhibitors, primary screen, cell-based, beta-gal Tulahuen parasites, NIH3T3 host, luminescence; T. cruzi beta-gal in NIH3T3, GalScreen luminescence, 90 h; inhibition, % at 8.34 µM; 77,000 tested, 5.9% active; AID 624255, 2012;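 active means mean inhibition above about 93%, with at least 55% of replicates each passing it, limit read from the data, passing the limit was not always enough; inconclusive means only one of those two conditions holds; inactive means neither condition holds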
Pf Dd2 inh – P. falciparum Dd2 growth inhibitors, primary screen, SYBR Green fluorescence, single dose replicates. 72 h; active compounds read low. activity change, % at 10 µM. 94,000 tested, 2.3% active. AID 1159554, 2015; in the data active means activity change below about -80%; inconclusive means no clear call, values can overlap the other calls
T cruzi growth-2 – T. cruzi intracellular proliferation inhibitors, confirmation, cell-based, NIH3T3 host, beta-gal parasite, luminescence, cherry-pick; shares compounds with T cruzi growth-1; T. cruzi beta-gal in NIH3T3, GalScreen luminescence, 90 h; inhibition, % at 8.35 µM; 5,600 tested, 72% active; AID 651739, 2012;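 active means mean replicate inhibition above about 95% and at least 55% of replicates individually reaching it, limit read from the data; inconclusive means only one of the two criteria is met; inactive means neither criterion is met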
T cruzi growth-3 – inhibitors of intracellular T. cruzi replication, confirmation, NIH3T3 host cells, beta-gal parasites, cherry-pick, set 2; 5,600 tested, 21% active; T. cruzi beta-gal in NIH3T3, GalScreen luminescence, 90 h; shares compounds with T cruzi growth-1; AID 651740, 2012; inhibition, % at 2.09 µM;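 active means mean inhibition above about 95%, with at least 55% of replicates also reaching it, limit read from the data; inconclusive means meets just one of the two conditions; inactive means meets neither condition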
NIH3T3 tox – cytotoxicity in mouse NIH/3T3 fibroblasts, confirmation, cytotoxicity control for T. cruzi proliferation inhibitor project, cell-based, cherry-pick, single point; shares compounds with T cruzi growth-1; NIH/3T3 viability, CellTiter-Glo ATP luminescence, 90 h; cytotoxicity (signal decrease), % at 8.35 µM; 5,600 tested, 14% active;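 active means mean signal decrease across replicates above about 35% based on untreated-well scatter, with enough replicates individually passing, limit read from the data; inconclusive means no rule stated though some were filed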
3T3 cytotox 2 – NIH/3T3 fibroblast cytotoxicity, confirmation, cytotoxicity control, cell-based, cherry-pick, single point, set 2; NIH/3T3 viability, CellTiter-Glo ATP luminescence, 90 h; AID 651744, 2012; inhibition, % at 24.9 µM; shares compounds with T cruzi growth-1; 5,600 tested, 56% active;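 active means mean loss of cell viability signal at or above a set limit, and enough replicates individually reaching it; inconclusive means meets only the mean limit or only the replicate share; inactive means meets neither condition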
Of the large screens only hits and unclear results are named; the others gave an inactive call (follow-up assays come after a bar, where shown). An excerpt weighted towards active compounds, which were near 6.7% of everything screened.

C[C@H]1CN([C@@H](C)CO)C(=O)c2cc(/C=C/c3ccccc3)cnc2O[C@H]1CN(C)C(=O)c1ccccc1	none
CS(=O)(=O)Nc1ccc2c(c1)[C@@H]1C[C@H](CC(=O)N3CCc4ccccc4C3)O[C@H](CO)[C@@H]1O2	none (no result: T cruzi growth-1)
COCC(=O)Nc1ccc2c(c1)OC[C@H](C)N(Cc1cc(F)ccc1F)C[C@@H](C)[C@H](OC)CN(C)C2=O	T cruzi growth-1 97 (no result: C diff growth) | T cruzi growth-2 97 | T cruzi growth-3 inactive | NIH3T3 tox inactive | 3T3 cytotox 2 inactive
C[C@@H]1CCCCO[C@@H](CN(C)C(=O)Nc2ccc(C(F)(F)F)cc2)[C@H](C)CN([C@@H](C)CO)C(=O)c2cc(NS(=O)(=O)c3ccccc3)ccc2O1	T cruzi growth-1 inconclusive | T cruzi growth-2 96 | T cruzi growth-3 113 | NIH3T3 tox inactive | 3T3 cytotox 2 inactive
CCC(=O)Nc1ccc2c(c1)C(=O)N(C)[C@H]1CC[C@@H](CC(=O)N3CCCCC3)O[C@H]1CO2	none
C[C@H]1CN([C@@H](C)CO)C(=O)Cc2cc(NC(=O)c3ccncc3)ccc2O[C@@H]1CN(C)S(C)(=O)=O	none
C[C@H]1CN([C@@H](C)CO)C(=O)c2cc(-c3cccnc3)cnc2O[C@@H]1CN(C)Cc1ccc(Oc2ccccc2)cc1	T cruzi growth-1 inconclusive | T cruzi growth-2 106.8 | T cruzi growth-3 inactive | NIH3T3 tox inactive | 3T3 cytotox 2 103.8
C[C@@H]1CN([C@H](C)CO)C(=O)c2cccc(NC(=O)c3ccncc3)c2O[C@H]1CN(C)Cc1ccc(C(=O)Nc2ccccc2N)cc1	T cruzi growth-1 100 | T cruzi growth-2 107 | T cruzi growth-3 inactive | NIH3T3 tox inactive | 3T3 cytotox 2 inactive
COc1ccc2c3c(n(C)c2c1)[C@H](CO)NCC31CCN(S(=O)(=O)c2cccc(C)c2)CC1	none (no result: T cruzi growth-1)
Cc1ccc(S(=O)(=O)N(C)C[C@@H]2OCCCC[C@H](C)Oc3ccc(NS(=O)(=O)c4ccc(F)cc4)cc3C(=O)N([C@H](C)CO)C[C@@H]2C)cc1	T cruzi growth-1 108 | T cruzi growth-2 97 | T cruzi growth-3 inactive | NIH3T3 tox inactive | 3T3 cytotox 2 inactive
Cc1ccc(-c2ccc3c(c2)O[C@@H](CN(C)C(=O)C2CCCCC2)[C@H](C)CN([C@@H](C)CO)S3(=O)=O)cc1	T cruzi growth-1 120 (no result: C diff growth) | T cruzi growth-2 108 | T cruzi growth-3 inconclusive | NIH3T3 tox inactive | 3T3 cytotox 2 97
COc1ccc2c3c([nH]c2c1)[C@@H](CO)N(CC1CCOCC1)CC31CN(C(=O)c2ccc(F)cc2)C1	none (no result: T cruzi growth-1)
C[C@H](CO)N1C[C@H](C)[C@@H](CN(C)C(=O)C2CC2)OCc2ccccc2-c2ccccc2C1=O	none
C[C@@H]1CCCCO[C@H](CN(C)C(=O)NC2CCCCC2)[C@H](C)CN([C@H](C)CO)C(=O)c2cc(NS(=O)(=O)c3ccccc3)ccc2O1	T cruzi growth-1 105.6, Pf Dd2 inh inconclusive | T cruzi growth-2 inactive | T cruzi growth-3 inactive | NIH3T3 tox inactive | 3T3 cytotox 2 inactive
C[C@H]1CN([C@@H](C)CO)C(=O)c2cc(C#CC3(O)CCCC3)cnc2O[C@H]1CN(C)C(=O)C1CCOCC1	none (no result: C diff growth, T cruzi growth-1)
COc1ccc(NC(=O)Nc2ccc3c(c2)CC(=O)N([C@H](C)CO)C[C@@H](C)[C@@H](CN(C)S(C)(=O)=O)O3)cc1	none
C[C@@H]1CN([C@@H](C)CO)C(=O)c2cccc(NC(=O)c3ccc(-c4nccs4)cc3)c2O[C@@H]1CN(C)Cc1ccccc1	none
C[C@H]1CN([C@@H](C)CO)C(=O)c2cc(NS(=O)(=O)c3ccc(Cl)cc3)ccc2O[C@H]1CN(C)Cc1ccc(C(F)(F)F)cc1	T cruzi growth-1 129 | T cruzi growth-2 109 | T cruzi growth-3 inactive | NIH3T3 tox inactive | 3T3 cytotox 2 103
C/C=C/c1ccc([C@H]2[C@@H](C#N)N(c3nc(CC)cs3)[C@H]2CO)cc1	T cruzi growth-1 109 | T cruzi growth-2 103 | T cruzi growth-3 111 | NIH3T3 tox inactive | 3T3 cytotox 2 inconclusive
Cc1noc(C)c1S(=O)(=O)Nc1ccc2c(c1)C(=O)N([C@@H](C)CO)C[C@@H](C)[C@@H](CN(C)Cc1ccncc1)OCCCC[C@H](C)O2	none
CC(C)NC(=O)Nc1ccc2c(c1)C(=O)N([C@@H](C)CO)C[C@@H](C)[C@@H](CN(C)C(=O)Nc1ccccc1)OCCCC[C@H](C)O2	none
C[C@H]1CN([C@@H](C)CO)C(=O)c2cc(NC(=O)Nc3ccc(F)cc3)ccc2O[C@@H]1CN(C)Cc1ccc(Oc2ccccc2)cc1	none
N#C[C@@H]1[C@@H](c2ccc(C3=CCCCC3)cc2)[C@@H](CO)N1C(=O)c1ccccn1	T cruzi growth-1 102 | T cruzi growth-2 inactive | T cruzi growth-3 inactive | NIH3T3 tox inactive | 3T3 cytotox 2 inactive
C[C@@H]1CN([C@@H](C)CO)C(=O)c2cccc(NS(=O)(=O)c3ccc(Cl)cc3)c2O[C@H]1CN(C)Cc1ccc(C(=O)Nc2ccccc2N)cc1	none (no result: T cruzi growth-1)
COc1ccc(CN(C)C[C@@H]2OCCCC[C@@H](C)Oc3ccc(NC(=O)Nc4ccc(C(F)(F)F)cc4)cc3C(=O)N([C@H](C)CO)C[C@@H]2C)cc1	T cruzi growth-1 inconclusive | T cruzi growth-2 97 | T cruzi growth-3 108 | NIH3T3 tox inactive | 3T3 cytotox 2 29
C[C@H](CO)N1C[C@H](C)[C@H](CN(C)C(=O)c2ccncc2)OCCCC[C@H](C)Oc2ccc(NC(=O)C3CCCCC3)cc2C1=O	none
O=C(C[C@H]1C=C[C@H](NC(=O)Nc2ccc(C(F)(F)F)cc2)[C@H](CO)O1)NCCN1CCCC1	none
CS(=O)(=O)N1CCCCN2[C@@H](CO)[C@H](c3ccc(C#Cc4ccccn4)cc3)[C@@H]2C1	T cruzi growth-1 inconclusive | T cruzi growth-2 108.0 | T cruzi growth-3 inactive | NIH3T3 tox inactive | 3T3 cytotox 2 inactive
COc1ccc(NC(=O)Nc2ccc3c(c2)C(=O)N([C@H](C)CO)C[C@@H](C)[C@H](CN(C)S(=O)(=O)c2ccc(Cl)cc2)OCCCC[C@H](C)O3)cc1	T cruzi growth-1 104 | T cruzi growth-2 110 | T cruzi growth-3 102 | NIH3T3 tox inactive | 3T3 cytotox 2 inactive
COc1ccc(NC(=O)Nc2ccc3c(c2)C(=O)N([C@H](C)CO)C[C@H](C)[C@@H](CN(C)S(=O)(=O)c2ccc(Cl)cc2)OCCCC[C@H](C)O3)cc1	T cruzi growth-1 115 | T cruzi growth-2 104 | T cruzi growth-3 inactive | NIH3T3 tox inactive | 3T3 cytotox 2 inactive
N#C[C@H]1[C@H](c2ccc(-c3ccccc3)cc2)[C@H](CO)N1C(=O)Cc1ccccc1	none
